# Assay outcomes deposited in PubChem BioAssay by National Center for Advancing Translational Sciences (NCATS).
# Rows were chosen to be rich in hits. Some 11% of all compounds tested hit in one or more screens of this group.
# G9a inh – inhibitors of human histone lysine methyltransferase G9a; Q96KQ7; G9a H3K9 monomethylation, AlphaScreen, 2 h; Potency, µM (highest dose often 102 µM), inactives show at the top dose activity, negative = inhibition, actives largely listed as inhibitors; hit rate 8.8% among 350,000; AID 504332; also: % is scaled to controls: 0 for no effect and ±100 for the full control effect; nearly all actives have a fitted effect of over 75% in size
#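 Signal arises when biotinylated H3K9 peptide, once monomethylated, bridges streptavidin donor and antibody-captured acceptor beads. Enzyme at 20 nM was preincubated 15 min with test compounds; peptide 500 nM and SAM 20 uM then reacted for 2 h.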
# BAZ2B inh – inhibitors of human BAZ2B bromodomain | Q9UIF8 | AlphaScreen BAZ2B-H3K14Ac peptide displacement | Potency, µM (highest dose often 114 µM), without a hit: at the highest dose activity change, negative = inhibition, usual class: inhibitors | hit rate 4.4% among 360,000 | AID 504333; also: % is scaled to controls: 0 for no effect and ±100 for the full control effect; nearly all actives have a fitted effect of over 60% in size
# Target sequence (Q9UIF8 whole entry, looked up): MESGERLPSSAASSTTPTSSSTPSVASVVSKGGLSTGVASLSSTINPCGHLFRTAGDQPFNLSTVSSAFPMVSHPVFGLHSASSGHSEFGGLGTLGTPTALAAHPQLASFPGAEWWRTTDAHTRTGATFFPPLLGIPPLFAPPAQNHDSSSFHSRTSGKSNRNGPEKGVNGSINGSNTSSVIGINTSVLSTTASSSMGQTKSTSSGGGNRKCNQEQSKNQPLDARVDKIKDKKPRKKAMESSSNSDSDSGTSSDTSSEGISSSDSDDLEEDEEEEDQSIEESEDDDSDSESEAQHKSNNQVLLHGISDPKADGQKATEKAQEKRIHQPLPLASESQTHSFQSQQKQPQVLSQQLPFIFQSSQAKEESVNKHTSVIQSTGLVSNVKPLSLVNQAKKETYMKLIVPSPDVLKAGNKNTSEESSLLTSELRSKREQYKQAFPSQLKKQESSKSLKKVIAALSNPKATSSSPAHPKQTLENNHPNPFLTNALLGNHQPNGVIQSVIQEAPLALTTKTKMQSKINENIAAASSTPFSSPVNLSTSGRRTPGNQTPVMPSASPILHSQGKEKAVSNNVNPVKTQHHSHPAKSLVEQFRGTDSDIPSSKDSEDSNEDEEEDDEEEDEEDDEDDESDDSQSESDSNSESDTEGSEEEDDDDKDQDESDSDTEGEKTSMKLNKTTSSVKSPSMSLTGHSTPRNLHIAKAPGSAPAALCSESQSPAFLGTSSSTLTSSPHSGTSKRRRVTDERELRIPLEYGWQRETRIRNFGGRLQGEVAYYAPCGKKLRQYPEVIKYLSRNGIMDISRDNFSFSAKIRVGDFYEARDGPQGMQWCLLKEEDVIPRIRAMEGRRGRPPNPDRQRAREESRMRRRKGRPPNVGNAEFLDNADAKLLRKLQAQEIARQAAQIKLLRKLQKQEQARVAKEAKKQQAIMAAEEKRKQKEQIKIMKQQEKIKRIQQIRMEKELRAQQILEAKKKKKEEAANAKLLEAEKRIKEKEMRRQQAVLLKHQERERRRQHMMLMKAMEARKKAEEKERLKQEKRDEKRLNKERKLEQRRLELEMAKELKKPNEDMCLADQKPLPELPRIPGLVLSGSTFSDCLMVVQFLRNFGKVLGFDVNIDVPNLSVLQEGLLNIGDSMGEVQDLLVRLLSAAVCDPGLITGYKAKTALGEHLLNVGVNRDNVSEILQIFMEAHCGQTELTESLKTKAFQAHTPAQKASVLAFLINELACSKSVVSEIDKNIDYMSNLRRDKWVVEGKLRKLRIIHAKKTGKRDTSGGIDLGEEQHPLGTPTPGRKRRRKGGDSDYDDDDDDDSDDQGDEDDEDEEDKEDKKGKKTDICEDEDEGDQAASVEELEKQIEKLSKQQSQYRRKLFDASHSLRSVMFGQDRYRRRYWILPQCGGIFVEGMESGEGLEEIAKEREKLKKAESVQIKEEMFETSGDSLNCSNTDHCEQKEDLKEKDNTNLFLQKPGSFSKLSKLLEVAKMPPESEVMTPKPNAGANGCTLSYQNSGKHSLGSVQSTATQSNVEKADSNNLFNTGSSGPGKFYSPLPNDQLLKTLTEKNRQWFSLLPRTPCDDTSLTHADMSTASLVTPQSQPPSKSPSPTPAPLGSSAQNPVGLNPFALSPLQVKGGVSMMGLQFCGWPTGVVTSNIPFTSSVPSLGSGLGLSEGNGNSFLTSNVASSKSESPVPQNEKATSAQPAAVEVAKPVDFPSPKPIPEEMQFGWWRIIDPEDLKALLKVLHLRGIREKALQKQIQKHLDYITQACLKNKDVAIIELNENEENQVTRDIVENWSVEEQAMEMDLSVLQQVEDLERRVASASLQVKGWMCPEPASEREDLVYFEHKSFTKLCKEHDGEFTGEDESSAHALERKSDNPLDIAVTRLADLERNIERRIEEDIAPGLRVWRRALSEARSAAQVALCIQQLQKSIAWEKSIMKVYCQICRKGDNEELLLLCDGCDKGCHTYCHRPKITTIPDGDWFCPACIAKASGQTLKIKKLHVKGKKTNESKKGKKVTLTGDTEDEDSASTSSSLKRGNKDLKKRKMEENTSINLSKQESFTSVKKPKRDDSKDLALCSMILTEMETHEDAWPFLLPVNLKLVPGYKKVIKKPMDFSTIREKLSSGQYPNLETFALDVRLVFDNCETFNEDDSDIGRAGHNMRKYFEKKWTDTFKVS
#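 Inhibition is scored as reduced AlphaScreen emission. The BAZ2B/b-H3(5-23)K14Ac complex (50 nM each) in PBS pH 7.4, 0.01% Tween-20 meets compound (up to 110 uM) for 30 min at RT before bead addition.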
# JMJD2A Tudor – JMJD2A Tudor domain (human) inhibition; AlphaScreen JMJD2A-Tudor / H3K4me3 peptide binding; Potency, µM (titrated, usually from 114 µM), for inactives: at the top dose activity change, negative = inhibition, hits mostly inhibitors; hit rate 4.4% among 390,000; also: % is scaled to controls: 0 for no effect and ±100 for the full control effect; nearly all actives have a fitted effect of over 50% in size
# HP1b chromo inh – blocks HP1-beta chromodomain binding to methylated histone tails; Potency, µM (titrated, usually from 114 µM), for inactives: at the highest dose activity change, negative = inhibition, usual class: inhibitors; P83916; hit rate 0.56% among 390,000; AlphaScreen HP1-beta / biotin-H3K9me3 peptide binding; also: nearly all actives have a fitted effect of over 70% in size
#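 AlphaScreen: HP1-beta (50 nM) preformed 30 min with biotin-H3(1-18)K9me3 peptide (50 nM) in PBS pH 7.4, 0.01% Tween-20. Compound added for 30 min at RT, then streptavidin donor/nickel chelate acceptor beads (10 ug/mL) for 30 min.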
# L3MBTL1 inh – inhibitors of human L3MBTL1; Q9Y468; AlphaScreen L3MBTL1–H3K9me1 peptide binding; Potency, µM (doses to about 57.1 µM), without a hit: at the top dose activity, negative = inhibition, most hits filed as inhibitors; hit rate 0.66% among 230,000; AID 485360; also: % is scaled to controls: 0 for no effect and ±100 for the full control effect; nearly all actives have a fitted effect of over 60% in size
#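 AlphaScreen assay: L3MBTL1 (50 nM final) was preincubated 30 min at room temperature with biotinylated H3(1-15)K9me1 peptide (75 nM final), then 30 min with library compounds; streptavidin donor and nickel chelate acceptor beads (10 ug/mL final) added, 30 min dark.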
# * hit, by the source's call; ? = inconclusive; . = no result shown; ! = repeats disagree; [ ] = remark or other dose. Calls follow the shape of the dose curve; as a rule, active = well fitted inhibition curve with a large enough effect; inconclusive = small, poorly fitted or top-dose-only effect; inactive = no such curve, though single readings can be large or run the other way. Potency is read from the fitted curve at half-maximal effect.
SMILES,G9a inh,BAZ2B inh,JMJD2A Tudor,HP1b chromo inh,L3MBTL1 inh
Fc1ccc(NC(=S)NN=C2CCCCCC2)cc1,35µM*,?,56µM*,-24%,-11%
Cc1cc(O)c(NC(=O)c2ccco2)cc1C,8.9µM*,40%,3%,34%,-21%[11.4 µM]
Oc1ccc(Cl)cc1-c1cc(-c2ccco2)[nH]n1,?,40µM*,-36%[11.4 µM],7.9µM*,-20%
Cc1ccc(NC(=O)C(C)n2nnc3sc4c(c3c2=O)CCCC4)cc1Cl (configuration not stated),?,-16%,-29%,42%,.
CC(C)CN(CC(C)C)CC(O)COc1ccc([N+](=O)[O-])cc1 (configuration not stated),43%[59 µM],1%,-15%,40%,4%
CCS(=O)(=O)N1Cc2ccccc2CC1C(=O)NCC12CC3CC(CC(C3)C1)C2 (configuration not stated),-29%[12.7 µM],5%,-12%,1%,.
CC(=O)c1ccc(C(=O)N(CCCN(C)C)c2nc3c(C)c(C)ccc3s2)cc1,-38%[59 µM],?,?,?,.
O=C(NCc1cccnc1)c1ccc2c(=O)n(CCCN3CCCC3=O)c(=S)[nH]c2c1,40µM*,?,?,54%,0%
CC1/C(=N/O)CC(c2ccco2)NC1c1ccco1 (configuration not stated),11%[59 µM],-1%,-10%,12%,-3%
CC(C)C[C@H](NC(=O)[C@H](CCCCN)NC(=O)[C@H](CCCNC(=N)N)NC(=O)[C@H](C)NC(=O)[C@H](CO)NC(=O)[C@H](CCCCN)NC(=O)[C@H](CCCNC(=N)N)NC(=O)[C@H](C)NC(=O)CNC(=O)[C@@H](NC(=O)[C@H](Cc1ccccc1)NC(=O)CNC(=O)CNC(=O)[C@@H](N)Cc1ccccc1)[C@H](C)O)C(=O)N[C@@H](C)C(=O)N[C@@H](CC(N)=O)C(=O)N[C@@H](CCC(N)=O)C(=O)O,24%[59 µM],.,.,.,.
CN1C(=O)C(=C2CCCCCC2)SC1=S,45µM*,2%,1%,75%,-2%
COc1cccc(/C=N/N2CCN(Cc3ccccc3)CC2)c1O,.,?,?,-12%,-8%
CC(C)(C)OC(=O)N1CCC(c2nnc(SCc3cccc(Cl)c3)o2)CC1,70%[59 µM],76%,39%,61%,.
CCCN(CCC)C(=O)Cn1c(=O)n(-c2ccccc2)c(=O)c2c3c(sc21)CCCC3,-4%[59 µM],-3%,-4%,30%,.
COc1ccc(S(=O)(=O)c2c(O)c3ccc(C(=O)NCc4ccccc4)cc3[nH]c2=O)cc1,-38%[59 µM],?,-9%,24%,.
CN1CCN(S(=O)(=O)c2cccc(C(=O)Oc3cccc(Br)c3)c2)CC1,?,?,-32%,9%,-10%
Cc1ccsc1/C=N/n1c(-c2ccncc2)n[nH]c1=S,1.1µM*,-35%,3.2µM*,-17%,0%
Cc1ccc(/C=C/C(=O)NCCc2c[nH]c3ccccc23)o1,45µM*,.,-32%,?,-21%
O=C1C=C(Nc2ccccc2O)c2ccccc2C1=O,45µM*,45µM*,?,-38%,-24%
O=C1N=C(N2CCCCC2)SC1=C1CCCC1,10%[59 µM],-4%,-11%,13%,-2%
C/C=C\C(=O)Nc1cccc(C2=NOC3(C2)C[C@H](C(N)=O)N(C(=O)Cc2ccc([N+](=O)[O-])cc2)C3)c1 (some centres not stated),-3%[12.7 µM],-6%,-3%,52%,.
O=C(Nc1ccc(Br)cc1)c1cccnc1N1CCCCC1,?,6%,32%,69%,.
CCOC(=O)CSc1nnc(NC(=O)c2cccc([N+](=O)[O-])c2C)s1,25µM*,-8%,-10%,31%,6%
Cc1nn2c3c(cnc2c1-c1ccc(Cl)cc1)C(=O)CC(c1ccc(C(C)C)cc1)C3 (configuration not stated),7%[59 µM],-15%,6%,58%,.
COC(=O)CCCC1=CC2=CC(=O)C(C)(OC(=O)CCc3ccccc3)C(=O)C2=CO1 (configuration not stated),-36%[59 µM],56µM*,79µM*,-22%,.
SMILES,G9a inh,BAZ2B inh,JMJD2A Tudor,HP1b chromo inh,L3MBTL1 inh
CCOc1ccc(N2C(=O)CC(NCCNc3ccc(C(=O)c4cccs4)cc3)C2=O)cc1 (configuration not stated),.,-12%,-14%,35%,-6%
Fc1ccccc1Nc1n[nH]c(=S)s1,2.8µM*,50µM*,2.8µM*,45µM*,-1%
Cc1cc(NC(=O)Cn2nc(-c3ccccc3F)ccc2=O)ccc1-n1cnnn1,56µM*,-27%,-17%,11%,-3%
CCOC(=O)/C(C#N)=C1/C(=O)N(Cc2ccccc2)c2ccccc21,25µM*,25µM*,25µM*,14µM*,.
COc1ccccc1N1CCN(/N=C/c2c(C)nn(-c3ccccc3)c2C)CC1,?,28µM*,40µM*,18µM*,?
COc1ccc(N=CC=C2OC(C)(C)C(C)(C)O2)cc1OC,32µM*,?,-26%,40%,-3%
Cc1ccc(S(=O)(=O)c2nc(-c3ccc(F)cc3)oc2SCC(N)=O)cc1,13µM*,0%,-9%,35%,-5%
O=C(O)c1ccc(/C=C2\SC(=S)N(NC(=O)c3ccccc3)C2=O)cc1,?,-20%,-7%,30%,.
Fc1ccc(CNC(=S)NCc2ccc(F)cc2)cc1,16%,0%,8%,29%,9%
O=C(Nc1ccc(NC(=O)C2CC2)nc1)c1cnccn1,5%,-21%,-13%,60%,0%
CCOC(=O)CSC1=NC(=O)/C(=C\c2ccc(OC(C)=O)cc2)S1,40µM*,-34%,-24%,9%,3%
CS(=O)(=O)c1nc(-c2ccc(Br)cc2)n[nH]1,?,-8%,30%,50%,.
O=C(Cc1ccccc1)NCCc1csc2nc(-c3ccc(Cl)cc3)nn12,17%[59 µM],7%,-13%,15%[57 µM],.
CC(C)(C)c1ccc(OCCNC(=S)Nc2ccccc2)cc1,57%[12.7 µM],-11%,-16%,27%,-14%
O=C(CCCc1c[nH]c2ccccc12)Nc1ncccc1O,6%,56µM*,-28%,14%,.
COc1ccc2[nH]c3c(=O)n(Cc4ccc(C(=O)N5CCC(C(N)=O)CC5)cc4)c(=S)[nH]c3c2c1,3.2µM*,?,4µM*,?,9%
C(=C\c1ccccc1)/CSc1nnc(-c2ccccn2)n1Cc1ccco1,16µM*,-35%,?,15%,-8%
CCOc1ccc(CCNC(=O)C2CSC3(C)CCC(=O)N23)cc1OCC (configuration not stated),22%,-3%,-4%,53%,.
COc1ccc(OC)c(NC(=O)c2cc3c(=O)n4cccc(C)c4nc3n2C)c1,4%[59 µM],1%,3%,31%,.
COC(=O)c1cc(NC(=O)c2ccc(C)cc2)c(=O)oc1C,?,-2%,?,45%,.
O=C(Nc1ccc(C2=NCCN2)cc1)c1ccc(Cl)c(C(=O)Nc2ccc(C3=NCCN3)cc2)c1,18µM*,-23%,.,.,-21%
NCCn1oc(=O)[nH]c1=O,39%[59 µM],.,.,.,.
COc1ccc(-c2noc(CSc3nnc(-c4ccncc4)n3-c3ccc(C)cc3)n2)cc1OC,-3%[59 µM],-2%,-34%,38%,.
O=C(CSc1nc(-c2ccccc2)nc2cc(=O)[nH]n12)Nc1ccccc1,34%[59 µM],-1%,56µM*,20%,.
